Laboratory results published in PubChem BioAssay AID504332 (National Center for Advancing Translational Sciences (NCATS), 2011).
The campaign covered roughly 350,000 compounds. About 31,000 (8.9%) were called active. About 15% were inconclusive and are not listed. This excerpt belongs to a sample that is enriched for actives. Unmarked numbers belong to inactive results. Calls follow the shape of the dose curve; as a rule, active = well fitted inhibition curve with a large enough effect; inconclusive = small, poorly fitted or top-dose-only effect; inactive = no such curve, though single readings can be large or run the other way.

Target: Histone-lysine N-methyltransferase EHMT2 (Homo sapiens) (UniProt Q96KQ7)
Assay: qHTS Assay for Inhibitors of Histone Lysine Methyltransferase G9a; also: nearly all actives have a fitted effect of over 75% in size
Conditions: G9a H3K9 monomethylation, AlphaScreen, 2 h; series mostly up to 59 µM; activity, negative = inhibition: at the top concentration
How it was run: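 AlphaScreen detection with an anti-monomethyl H3K9 antibody quantified product after a 2 h room-temperature reaction containing 500 nM biotinylated H3K9 peptide, 20 µM SAM and 20 nM enzyme, which had been preincubated 15 min with compound.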
% is scaled to controls: 0 for no effect and ±100 for the full control effect; potency is read from the fitted curve at half-maximal effect.

Histone-lysine N-methyltransferase EHMT2 (Homo sapiens), sequence (Q96KQ7 913-1193 limits assumed): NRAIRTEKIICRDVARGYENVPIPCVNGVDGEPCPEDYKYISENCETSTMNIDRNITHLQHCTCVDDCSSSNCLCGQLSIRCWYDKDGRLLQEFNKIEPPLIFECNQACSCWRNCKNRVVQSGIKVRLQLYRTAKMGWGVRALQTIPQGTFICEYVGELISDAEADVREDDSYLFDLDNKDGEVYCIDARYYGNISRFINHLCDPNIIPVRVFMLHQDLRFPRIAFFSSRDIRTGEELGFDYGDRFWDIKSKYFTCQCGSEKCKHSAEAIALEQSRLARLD

Structure (SMILES) | activity, negative = inhibition | Potency
CCN(CC)S(=O)(=O)c1ccc(-c2cn3ccc(C)cc3n2)cc1 | 4.83% [at 0.501 µM] | 
Cc1ccc2c(c1)N(CC(=O)NCC1CCCO1)C(=O)CO2 (stereo not drawn) | 12.4% [at 102 µM] | 
COc1ccc(S(=O)(=O)n2nc(C)c(S(=O)(=O)N3CCOCC3)c2C)cc1 |  | 79.4 µM (active)
COc1ccc(S(=O)(=O)N2CCOC23CCN(S(=O)(=O)c2ccc([N+](=O)[O-])cc2)CC3)cc1 | -2.42% [at 0.501 µM] | 
COc1ccc(S(=O)(=O)Nc2cc3c(C(=O)OC(C)C)c(C)oc3c3ccccc23)cc1 | -0.639% | 
CCc1noc(C)c1C(=O)Nc1nc2ccc(OC)cc2s1 | -2.24% [at 12.7 µM] | 
COc1ccc(Cl)cc1NC(=O)CSc1nc(-c2cccs2)cc(C(F)(F)F)n1 | -2.43% | 
Cc1ccccc1CN1CCC(CNC(=O)c2cc3ccc4cccnc4c3[nH]2)CC1 | -2.49% | 
O=C(NCCN1CCOCC1)c1ccc2c(c1)ncn2C1CCCC1 | -47.7% [at 102 µM] | 
O=C(CN1CCN(C/C=C/c2ccccc2)CC1)Nc1ccc(F)cc1F | -7.31% [at 102 µM] | 
Cc1cc(C(=O)O)ccc1[N+](=O)[O-] | 3.38% [at 0.501 µM] | 
CCCN(CC(=O)Nc1ccccc1C)C(=O)c1cc(=O)[nH]c2ccccc12 | -4.7% [at 102 µM] | 
C=C1c2c(Cl)ccc(O)c2C(O)=C2C(=O)[C@]3(O)C(O)=C(C(N)=O)C(=O)[C@@H](N(C)C)[C@@H]3[C@@H](O)C12 (stereo partly drawn) |  | 7.94 µM (active)
O=C(CCNS(=O)(=O)c1ccccc1C(F)(F)F)NCc1ccc2c(c1)OCO2 | 0.774% | 
CCc1ccccc1OCC(=O)Nc1ccc(C)c(S(=O)(=O)N2CCCCCC2)c1 | 18.3% [at 12.7 µM] | 
COc1ccccc1N1CC(C(=O)Nc2nnc(SCC(=O)NCC3CCCO3)s2)CC1=O (stereo not drawn) |  | 31.6 µM (active)
Cc1ccccc1OCC(O)CN1CCN(c2ccccn2)CC1 (stereo not drawn) | -42.2% [at 102 µM] | 
COc1cc2ccccc2cc1C(=O)N(CCN(C)C)c1nc2c(F)cccc2s1 |  | 44.7 µM (active)
Cc1ccc(C)c(S(=O)(=O)n2nc(C)c(S(=O)(=O)N3CCC(C)CC3)c2C)c1 | 4% | 
CN(C)/N=C/c1cn(-c2ccccc2)nc1-c1cccnc1 |  | 56.2 µM (active)
CCOc1ccc(-n2nc3ccc(NC(=O)c4ccc(OC)c(Cl)c4)cc3n2)cc1 | -2.24% | 
CCc1nc(-c2cc(S(=O)(=O)N3CCN(c4ccc(OC)cc4)CC3)ccc2OC)no1 |  | 0.631 µM (active)
COC(=O)c1ccc(-c2c(-c3ccccc3)ncc3cc(OC)c(OC)cc23)cc1 | -32.8% [at 0.501 µM] | 
CCCC(=O)N(CCN1CCOCC1)c1nc2ccc(OCC)cc2s1 | 2.94% | 

Structure (SMILES) | activity, negative = inhibition | Potency
Cc1ccc2nc(SCC(=O)Nc3cccc4ccccc34)nc(=O)n2c1 | -26.2% [at 102 µM] | 
O=C(O)CCn1c(Cc2ccccc2)nc2ccccc21 | 13.2% [at 102 µM] | 
Cc1cccc(C)c1-n1c(C)cc(/C=C2\C(=O)NN(c3ccccc3)C2=O)c1C |  | 15.8 µM (active)
COc1ccc(NC(=O)CSc2nc3ccccc3[nH]2)cc1 | -3.73% | 
CCOc1ccccc1-n1c(SCC(=O)NCc2ccco2)nnc1-c1ccncc1 | -44.9% | 
CC(=O)Nc1ccc(SC[C@H](Cc2ccccc2)N2CC[C@@H](C)CCC2=O)cc1 | -3.36% [at 0.501 µM] | 
CCC1(CC)Cc2ccccc2-c2nc(CCl)[nH]c(=O)c21 | -21.1% [at 102 µM] | 
COc1ccc(-n2c(SCC(=O)NCc3cccs3)nnc2-c2ccoc2C)cc1 | -7.6% [at 12.7 µM] | 
COc1ccc(-n2c(=O)c3c(c4cc(OC)ccc4n3C)n(Cc3cccc(C)c3)c2=O)cc1 | 2.9% | 
CCN1C(=O)[C@@H]2[C@@H](c3ccc(-c4ccc(OC)cc4)c(OC)c3)N3CCC[C@@]3(C(=O)OC)[C@@H]2C1=O | -8.12% [at 2.33 µM] | 
O=c1[nH]c(=O)n(Cc2ccco2)c2c1C(C(F)(F)F)(C(F)(F)F)N=C(c1ccco1)N2 |  | 50.1 µM (active)
Cc1ccc(CSc2oc(-c3cccs3)nc2S(=O)(=O)c2ccc(C)cc2)cc1 | -0.9% | 
CCOC(=O)c1c(NC(=O)NC(C)(C)C)sc2c1CCN(C)C2 | 7.1% [at 102 µM] | 
CC1CN(CCOc2ccccc2[N+](=O)[O-])CC(C)O1 (stereo not drawn) |  | 10 µM (active)
COc1ccc(NC(=O)CSc2nnc(C3CC3)n2C)cc1S(=O)(=O)N1CCCCC1 | -4.19% | 
COc1ccc(Cl)cc1NC(=O)CSc1nc(=O)[nH]c2c1CCCC2 | -3.14% | 
COC(=O)c1ccc(COc2ccc(/C=C/C(=O)c3ccc(OC)c(CSCC(=O)O)c3)cc2OC)cc1 |  | 39.8 µM (active)
CC(C)CC(N=C1NC(C)(C)Cc2ccccc21)C(=O)O (stereo not drawn) | 12.6% | 
O=C(NNC(=O)c1cc(S(=O)(=O)N2CCCCC2)ccc1Cl)c1ccccc1O | 36.2% [at 12.7 µM] | 
O=C(Nc1cccc(O)c1)c1ccc(C(=O)c2ccccc2)o1 | 2.32% [at 102 µM] | 
O=C(NCc1ccccc1Cl)C1CCC(CNc2c(N3CCCCC3)c(=O)c2=O)CC1 (stereo not drawn) | 22.5% [at 102 µM] | 
Cc1ccccc1NC(=S)N(CCCN1CCOCC1)Cc1cccs1 | 15% | 
Cn1c(SCC(=O)Nc2nccs2)nnc1-c1cccnc1 | -4.03% | 
Cc1cccc(NC(=O)CSc2nnc(NC(=O)CN3CCOCC3)s2)c1 |  | 7.08 µM (active)
